Reference: PubChem BioAssay AID1053144 (Broad Institute, 2014)
Among all 3,400 compounds or so, about 160 (4.7%) were called active.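 Rule for the calls: active = fitted curve reaches 30% activation at a concentration no higher than the top valid tested dose, luminescence rising; inconclusive = no clear call, values can overlap the other calls; inactive = signal moving opposite to the expected increase, plus the rest.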 The list is a sample of the results. Measured potencies and affinities stand elsewhere.

Test: Wnt/beta-catenin signaling activators, dose response, cell-based, iPS-derived NPC, luciferase, Wnt3a, cherry-pick (AID 1053144);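 note: Wnt3a stimulus is conditioned medium from Wnt3a-transfected mouse L cells at 5% in well; 0% = neutral control wells and 100% = CHIR-99021 positive control wells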
Conditions: NPC TCF/LEF luciferase reporter, Wnt3a EC25, 24 h; series mostly up to 26 µM; activation: at the top concentration

activation, inactive:
Fc1ccc(-c2nc3ccccc3[nH]2)cc1 13.1%
CC(C)CSc1nnc2c(n1)[nH]c1ccccc12 3.64%
O=C(/C=C(\Nc1ccccc1)c1ccccc1)c1ccccc1 -0.624%
c1ccc2oc(SCc3cn4ccsc4n3)nc2c1 10.8%
Cc1ccc(SCc2cn3cc(Cl)ccc3n2)cc1 7.16%
O=C(CNC(=O)c1ccccc1F)c1ccccc1 0.87%
O=C(CCN1CCN(c2ccccc2)CC1)Nc1ccc(OCc2ccccc2)cc1 1.26%
Cc1ccnc(NC(=O)c2ccc(S(=O)(=O)N3CCC(C)CC3)cc2)c1 6.2%
CSc1ccc(/C=N/NC(=O)c2cc(O)cc(O)c2)cc1 15.1%
O=C(/C=C/c1ccc(OC2CSC2)cc1)c1ccccc1 2.74%
N=c1c2c(ncn1CCCO)Oc1c(ccc3ccccc13)C2c1ccccc1 (stereo not given) -1.09%
COc1ccc(O)c(/C=N/N2CCCCC2)c1 10.5%
COc1ccccc1CCc1nnc(CCC(=O)N(C)Cc2cccc3cnccc23)o1 7.69%
C(=N\Nc1nc2ccccc2[nH]1)/c1cccs1 6.38%
Cc1nn(-c2ccccc2)c(C)c1/C=N/Nc1nc2ccccc2[nH]1 20.5%
C=CCn1cc(/C=N/Nc2nc3ccccc3[nH]2)c2ccccc21 6.37% [at 6 µM]
Cc1ccsc1/C=N/Nc1nc2ccccc2[nH]1 13.7%
C(=N\Nc1nc2ccccc2[nH]1)/c1cccc2cccnc12 -6.2%
CC(/C=N/Nc1nc2ccccc2[nH]1)=C\c1ccccc1 6.18%
C(=N\Nc1nc2ccccc2[nH]1)/c1ccc2c(c1)OCCO2 8.63%
Clc1nc2ccccc2cc1/C=N/Nc1nc2ccccc2[nH]1 6.98%
O=C(NCCc1ccccc1F)C(=O)Nc1nccs1 8.45%
CSc1ccccc1OCc1cc(C(=O)N2CCCC(C)C2)no1 (stereo not given) 18.5%
CCCC(=O)c1ccc(N2CCC(C)CC2)c(F)c1 8.52%
COc1ccc(C(=O)Nc2nnc(SCC(=O)Nc3ccc(NC(C)=O)cc3)s2)c(OC)c1 12.3%
Cc1ccc(NC(=O)c2ccc(F)cc2)nc1 15.3%
CCOC(=O)c1cnc2c(-c3ccccc3)cnn2c1N 7.17%
Cn1c(SCc2ccc(F)cc2)nnc1-c1ccccn1 13.4%
COC(=O)c1c(-c2ccc(SC)cc2)sc2ccc(OC)cc12 7.8%
O=C(O)c1cc(N/N=C/c2ccc(N3CCOCC3)cc2)ccc1Cl -1.2%
Cc1cnc(NC(=O)c2ccccn2)s1 -0.046%
Cc1ccc(NC(=O)c2ccccn2)c(Br)c1 6.25%
COc1ccc(NC(=O)Nc2ccc3oc(C)nc3c2)cc1 13%
Fc1ccccc1-c1cc2ncccc2cn1 11.5%
COc1cccc(C(=O)COC(=O)c2cccs2)c1 11.3%
COc1ccc(C(=O)COC(=O)c2cccs2)cc1 8.71%
CCn1c(COc2ccc(OC)cc2)nc2ccccc21 11.6%
COc1cc(Cl)ccc1OCc1cc(C(=O)N(C)CC2CCCCO2)no1 (stereo not given) 8.88%
COc1ccccc1OCc1cc(C(=O)N2CCN(C)C(c3ccccc3)C2)no1 (stereo not given) 15.3%
Cc1ccccc1Nc1nc(N)c2ccccc2n1 3.57%
Nc1nc(Nc2ccccc2)nc2ccccc12 2.38%
CCOC(=O)c1oc2nc3c(cc2c1N)CCCC3 8.93%
O=C(CSc1nnc(C2CC2)n1C1CC1)c1ccc(Br)s1 10.4%
Oc1ccccc1-c1cc(-c2ccc(F)cc2)n[nH]1 19.7%
Cc1ccccc1-c1cc(-c2ccccc2O)n[nH]1 20.9%
COC(=O)c1cc(C)nc(Nc2nc(C(N)Cc3ccc(Cl)cc3)cs2)n1 (stereo not given) -5.29%
Cc1ccc(NC(=O)c2csc3c2CCCC3)cc1 8.16%
CCOc1ccc(NC(=O)c2csc3c2CCCC3)cc1 12.5%
CCOc1ccc(NC(=O)c2ccc3c(c2)N(C)CCS3)cc1 1.57%
O=C(CSc1ccsc1[N+](=O)[O-])NCc1ccco1 10.5%
CC(C)Nc1ncnc2c1cnn2-c1ccccc1 3.91%
COc1ccccc1Nc1ncnc2c1cnn2-c1cccc(C)c1 6.78%
Cc1ccc(OCC(=O)Nc2ccccc2F)cc1C 9.3%
c1ccc(CNc2ncnc3c2oc2ccccc23)nc1 13.2%
c1ccc2c(c1)oc1c(NCC3CCCO3)ncnc12 (stereo not given) 16.6%
CCOC(=O)N/N=C\c1ccccc1OC/C=C/c1ccccc1 2.48%
O=C(/C=C/Nc1cccc(O)c1)c1ccccc1 -2.82%
COc1ccc(C(=O)Nc2ccccc2C(=O)NCc2ccco2)cc1OC 1.33%
O=C(Nc1cccc([N+](=O)[O-])c1)c1ccc2c(c1)OCCO2 9.15%
CC(=O)Nc1cccc(NC(=O)c2ccc(C)c([N+](=O)[O-])c2)c1 1.38%
COc1ccc(-c2ccc(NC(=O)c3ccc(Br)o3)cc2)nn1 17%
Cc1ccc(/C(=N/Nc2ncnc3ccccc23)C(=O)O)cc1 11.8%
Cc1cccc(Nc2ncnc3ccccc23)c1 0.509%
Cc1ccc(C(=O)Nc2cc3c(oc2=O)CCCC3=O)cc1 9.54%
Cn1nnc2cc(C(=O)Nc3ccc4ccccc4c3)ccc21 16.4%
CCOc1ccc(-n2c(COc3ccc(C)cc3)nnc2SCC(N)=O)cc1 14.3%
CCOc1ccc(C2C=C(c3ccccc3)Nc3nnnn32)cc1 (stereo not given) 2.97%
COc1ccc(C(=Cc2ccccc2[N+](=O)[O-])C(=O)O)cc1 11.6%
O=C(Nc1ccc(NC(=O)C2CC2)cn1)c1ccccc1Cl 5.17%
O=C(Nc1ccc(NC(=O)c2cccs2)cn1)c1ccccc1 5.59%
COc1cc(NC(=O)c2cccs2)ccc1NC(=O)c1ccco1 11.8%
O=C(Nc1ccc(F)cc1)c1cc(-c2ccccc2)no1 6.64%
O=C(NCC1CCCO1)c1cc(-c2ccc(Cl)cc2Cl)on1 (stereo not given) 12.2%
Cc1cc([N+](=O)[O-])ccc1NC(=O)/C=C/c1cccs1 10.2%
COc1ccc2[nH]c3c(NCCCOC(C)C)ncnc3c2c1 13.2%
CCN(C(=O)C=Cc1ccco1)c1ccccc1 4.04%
O=C(CNc1ccc2ccccc2c1)N/N=C/c1ccc(OC(=O)/C=C/c2ccco2)cc1 23.3% [at 12 µM]
Cc1ccccc1Cn1nnc(-c2cccc(C(=O)O)c2)n1 4.93%
COc1ccc(S(=O)(=O)n2ccc(-c3cnc(-c4ccccc4)s3)n2)cc1 4.09%
Cc1cccc(Nc2nc(-c3ccc(F)c(C)c3)cs2)n1 4.46%
